According to PubChem BioAssay (NCATS):
Several values for one entry are separate records, joined by “and”; a condition that tells them apart may be missing. Equal entries are not always repeated. Results filed as inconclusive are left out. Activity calls are given as the source filed them. Calls follow the shape of the full dose curve.

Assay: qHTS Assay for Lipid Storage Modulators (AID 1519); as to activity change, negative = inhibition: % is scaled to controls: 0 for no effect and ±100 for the full control effect
Details: Drosophila S3 cells, BODIPY lipid droplet/cell ratio, laser cytometry, cells loaded with oleic acid
Source text: NIH Molecular Libraries Probe Production Centers Network [MLPCN]
NIH Chemical Genomics Center [NCGC]
Assay Submitter (PI): Beller, Mathias; Max-Planck-Institut fur Biophysikalische Chemie
NCGC Assay Overview: Storing lipids as a reservoir for energy or the anabolism of elementary metabolites is a common feature of probably all cells and is conserved from bacteria to humans. The universal cellular lipid storage organelle is the so-called lipid storage droplet (LD). Although ubiquitous, LDs share a simple structure composed of a hydrophobic core that harbors the storage lipids, which is shielded by a droplet-specific phospholipid monolayer to which proteins are attached. The current model of LD biogenesis involves an incorporation of the lipid core into the membrane leaflets of the endoplasmic reticulum (ER) followed by a subsequent budding-like maturation of a LD, which ultimately pinches off. Once released, LD volume can increase by localized lipogenesis or fusion of existing droplets. Storage lipids are re-mobilized enzymatically by lipase activity. Lipase regulation in the adipocyte is heavily studied and involves multiple components including catecholamine signaling, the LD-associated proteins Perilipin and comparative gene identification-58 (CGI-58) and at least two lipases named hormone sensitive lipase (HSL) and adipocyte triglyceride lipase (ATGL). LD regulation outside of the adipocyte is poorly understood and only few components are known. However, there is an urgent need to learn more about ectopic fat depots as mislocalized storage of lipids, for example in the liver or muscle, is an eminent health problem associated with insulin resistance or the metabolic syndrome. We developed a laser-scanning cytometer assay to enable 1,536-well screening and combined the results of the small molecules screen with an RNAi database based on lipid storage.
NCGC Assay Protocol Summary:
We dispensed 4 uL of cells at 1.25 x 10^6 cells/mL into LoBase Aurora COC 1,536-well plates (black walled, clear bottom) with a bottle-valve solenoid-based dispenser (Aurora) to obtain 5,000 cells/well. Triacsin C (Sigma-Aldrich T-4540), an inhibitor of long-chain fatty acyl CoA synthetase that blocks synthesis of triglycerides, was used as a positive control for lipid under-storage. A total of 23 nL of compound solution of different concentrations were transferred to the assay plates using a Kalypsys pin tool equipped with a 1,536-pin array containing 10-nL slotted pins (FP1S10, 0.457-mm diameter, 50.8 mm long; V&P Scientific). One microliter of oleic acid (400 uM) was added, and the plate was lidded with stainless steel rubber gasket lined lids containing pinholes. […] Fluorescence was detected by excitation of the fluorophores with a 488-nm laser on an Acumen Explorer (TTP Lab Tech). The total intensity in channel 1 (500-530 nm) reflected lipid droplet accumulation. […] The ratio of the total intensity in PMT channel 1 over total intensity of channel 3 was also calculated. Percent activity was computed relative to an internal control (100% inhibited lipid droplet deposition due to the presence of 20 uM Triacsin C), which was added to 32 wells/plate.

[1] = measured here: cell count channel max response
[2] = measured here: lipid channel max response

SMILES	activity change, negative = inhibition (at 25.7 µM (top of the series))	max response [1]	max response [2]	activity change, negative = inhibition (at 57.5 µM (top of the series))
CN1[C@@H]2CC[C@H]1CC(OC1c3ccccc3CCc3ccccc31)C2 (stereo not given in full)	-3.36% (inactive)	-5.63%	-11.3%	
NC(N)=NOCC[C@H](N)C(=O)O	-2.42% (inactive)	-2.62% and 0.126% and 38.5%	-6.68% and -0.879% and 37%	-0.661% (inactive) and -1.31% (inactive)
CC(N)Cc1ccc(O)cc1 (stereo not given)		11.5%	13.9%	1.02% (inactive)
CC(N)[C@H](O)c1ccc(O)c(O)c1 (stereo not given in full)		1.77%	2.21%	0.659% (inactive)
Clc1cc(I)cc(Cl)c1NC1=NCCN1		-25.7%	-24.3%	0.0728% (inactive)
C[N+]1(C)CCC(OC(=O)C(c2ccccc2)c2ccccc2)CC1		3.78% and -17.3%	1.6% and -18%	-1.55% (inactive) and -0.573% (inactive)
CCCN(CCC)[C@@H]1CCc2cccc(O)c2C1		0.992% and 13.8% and 35%	-2.21% and 19.9% and 27.7%	-3.59% (inactive) and 3.17% (inactive) and -3.25% (inactive)
CCCN(CCC)CCc1c[nH]c2ccc(C(N)=O)cc12		-28.4%	-33.9%	1.01% (inactive)
CC(N)Cc1c[nH]c2ccc(O)cc12 (stereo not given)		8.43%	9.94%	-0.0169% (inactive)
O=C1CCO1		8.02%	16.6%	5.6% (inactive)
CN(N=O)c1ccc(O)c(O)c1		-25.4%	-24.9%	-1.9% (inactive)
c1ccc2c(N3CCNCC3)cccc2c1		39.8%	34.6%	-1.92% (inactive)
COc1ccc2[nH]c3c(c2c1)CCNC3		-42.9%	-46.2%	-0.655% (inactive)
